aSyn 5UTR act: Activators working through SNCA 5'UTR binding (MLPCN); hit rate 7.1% among 300,000; activity score, % (tested at 7.5 µM), hits read low; alpha-synuclein 5'UTR reporter, activators screen; in the data active = activity score below about -60%
An asterisk follows results filed as active. Only a sample is shown.

SMILES	aSyn 5UTR act
C/C(=N\Nc1nc2c(s1)CCCC2)c1ccccc1	-178*
Cc1cc(O)c(-c2cc(C(=O)Nc3cccnc3)[nH]n2)cc1C	-188*
COc1ccc(-c2csc(Nc3cc(C)ccn3)n2)cc1C	-155*
FC(F)(F)c1ccc2c(c1)nc1n2CCCC1	-65*
Cc1ccc2c(COC(=O)c3ccccc3Br)cc(=O)oc2c1	-179*
Cc1cc(C)c2c(N)c3ccccc3nc2n1	-623*
c1coc(CN2CN=C(Nc3nc4ccccc4s3)NC2)c1	-81*
COC(c1ccccc1)c1nnc(CCC(=O)N(C)C(C2CC2)C2CC2)o1 (configuration not stated)	-147*
COc1ccc([N+](=O)[O-])cc1Nc1c2ccccc2nc2ccccc12	77
O=C(c1cc(COc2ccc3c(c2)CCCC3)on1)N1CCCC1	-118*
COC(=O)CCCNC(=O)c1ccc2oc(CCCc3ccccc3)nc2c1	-62*
Cn1cc(Cl)c(C(=O)N/N=C/c2ccc3c4c(cccc24)CC3)n1	-126*
Cc1[nH]n(-c2ccc(Cl)cc2)c(=O)c1C=Nc1ccc(S(=O)(=O)N2CCOCC2)cc1	-69*
CCC(C)Nc1nc(N)c([N+](=O)[O-])c(NC2CCCCC2)n1 (configuration not stated)	102
Cc1[nH]c2ccccc2c1/C=N/NC(=O)c1cccc([N+](=O)[O-])c1	-65*
Cc1ccc2nc(NC(=O)c3ccco3)sc2c1	85
CN(C)C=NC(=O)c1cc(C(=O)c2ccc(C(C)(C)C)cc2)c[nH]1	-87*
CC(C)c1ccc(/C=N/NC(=O)c2c(Cl)cnn2C)cc1	-142*
COc1ccc(C(=O)COC(=O)c2cccc(-n3cnnn3)c2)c(OC)c1	-104*
CCc1nnc(NC(=O)c2cc(-c3ccccc3)nn2-c2ccccc2)s1	-165*
CC(/C=C/c1ccc(N(C)C)cc1)=N\N=C1\NC(=O)CC(C(=O)Nc2ccccc2)S1 (configuration not stated)	-73*
CCc1nnc(NC(=O)c2cc(C)oc2C)s1	-88*
C/C(CC(=O)Nc1cc(C)ccn1)=N\NC(=O)c1cccc(C)c1O	-63*
Cc1ccc(OC(=O)c2cccc([N+](=O)[O-])c2)c(-n2nc3ccccc3n2)c1	-278*
CCc1ccc(OCC(=O)O/N=C(\N)c2ccncc2)cc1	-99*
SMILES	aSyn 5UTR act
O=C(NC1CCCC1)c1cc(-c2cccc(Cl)c2)on1	-186*
Cc1ccc(NC2c3ncccc3C(=O)N2c2ccccc2C)cc1C (configuration not stated)	-168*
CC1CCN(C(=S)NCCc2ccccc2)CC1	-138*
CCCCCc1ccc(-c2cn(Cc3ccc(C(=O)c4ccccc4)cc3)nn2)cc1	-138*
Cc1cccc(-c2nsc(SCC(=O)N3CCCC3)n2)c1	-140*
COC(=O)CN(C)C(=O)c1ccc2nc(Cc3cccc(Cl)c3)oc2c1	-109*
N#C/C(=C\C=C\c1ccccc1[N+](=O)[O-])C(=O)NCc1ccccc1	-291*
CCCCCC(=O)N/N=C(\C)c1ccc(NC(=O)c2ccco2)cc1	-107*
O=C1NCCN/C1=C\C(=O)c1ccc(F)cc1	-81*
Cc1cccc(/C=C/c2nc3ccccc3c(=O)[nH]2)c1	-94*
COc1ccc(-c2nc3ccc([N+](=O)[O-])cc3o2)cc1	-192*
COCc1c(C(=O)Nc2ccc(Cl)cc2F)oc2ccccc12	-116*
CCOC(=O)c1cnc(Nc2nc3ccccc3o2)nc1C	86
c1nc(Nc2ccc(N3CCOCC3)cc2)c2ccsc2n1	-63*
Cc1cc(Cl)ccc1OCCCC(=O)N1CCOCC1	-95*
CCOc1ccccc1C(=O)Nc1c[nH]c(=O)[nH]c1=O	62
CCn1ccnc1CN(C)C(=O)c1cc(COc2ccccc2SC)on1	-101*
NC(=O)c1ccccc1N/C=C/C(=O)c1ccco1	-97*
Cc1ccc2c(C(=O)CSc3ccccc3)c(C)[nH]c2c1	-109*
Cc1ccc(-n2ncc3c(SCC(N)=O)ncnc32)cc1C	-119*
Nc1ccc(-n2cc(-c3ccccc3)[nH]c2=S)cc1	-86*
O=C(NCCN1C(=O)C2C3C=CC(C3)C2C1=O)Nc1ccc(Br)cc1 (configuration not stated)	-144*
COc1ccc(N2C3=[N+](CC2(C)O)c2ccccc2CC3)cc1 (configuration not stated)	-110*
CCC(C)NC(=O)c1cc(Cl)c(NC(=O)C2=C(C)OCCS2)cc1OC (configuration not stated)	-62*
CCC1=Nc2cc(C(=O)NCc3ccco3)ccc2Sc2ccc(C)cc21	104
COc1ccc(/C=N/Nc2nnc(Cc3ccccc3)c(=O)[nH]2)cc1OC	-67*
CCCNC(=O)c1cc(-c2ccc(OC)cc2)on1	-160*
Oc1ccccc1C=Nc1ccccc1-c1nc2ccccc2[nH]1	-123*
Cc1ccc(NC(=O)CSc2nnc(-c3cccs3)o2)cc1S(=O)(=O)N(C)C	-164*

From PubChem
